# Assay results taken from PubChem BioAssay (EPA / NIEHS).
# Activity calls are given as the source filed them. The calls were made as follows: active = hit-call score of the fitted dose curve at least 0.9, where 1 is the maximum; inactive = score below 0.9.
# Experiment: BSK_4H_Eotaxin3: BioMAP Diversity Plus: 4H Assay for Eotaxin 3 Biomarker Activity (AID 2283000)
# Settings: primary human endothelial cells (HUVEC); actives raise or lower the signal
# Protocol: BSK_4H is a cell-based, multiplexed-readout assay that uses umbilical vein endothelium, a human vascular primary cell, with measurements taken at 24 hours after chemical dosing in a 96-well plate.BSK_4H_Eotaxin3 is an assay component measured in the BSK_4H assay. It measures Eotaxin-3 antibody related to regulation of gene expression using ELISA technology.Data from the assay component BSK_4H_Eotaxin3 was analyzed into 1 assay endpoint. This assay endpoint, BSK_4H_Eotaxin3, was analyzed with bidirectional fitting relative to DMSO as the negative control and baseline of activity. Using a type of binding reporter, gain or loss-of-signal activity can be used to understand changes in the signaling as they relate to the gene CCL26. Furthermore, this assay endpoint can be referred to as a primary readout, because this assay has produced multiple assay endpoints where this one serves a signaling function. To generalize the intended target to other relatable targets, this assay endpoint is annotated to the cytokine intended target family, where the subfamily is chemotactic factor.
# The levels of cell surface (or secreted, indicated by the prefix "s") biomarker endpoints were measured by ELISA. Overt cytotoxicity to cells in confluent adherent cultures (all systems other than the BT system) was assessed by measuring total protein levels using sulforhodamine B (SRB) staining in parallel cultures at the time of biomarker measurements, indicated as SRB endpoints. For proliferation assays for adherent cell types, individual cell types are cultured at sub-confluence and relative cell numbers quantified by SRB staining at time points optimized for each system (48 h: 3C and CASM3C systems; 72 h: BT and HDF3CGF systems; 96 h: SAg system). SRB was performed by staining cells with 0.1% SRB after fixation with 10% TCA and reading wells at 560 nm.Viability and proliferation of PBMC (T cells) was quantified by Alamar Blue reduction for the SAg and BT systems. For PBMC viability (referred to as PBMC Cytotoxicity within the assay endpoint names), cells were plated (75,000/well in a 96-well plate) and then chemical samples added for 1 h before addition of activators, SEB and TSST-1 (20 ng/mL final concentration each). Cells were incubated for 90 h. Then, Alamar Blue (20 uL/well) (Invitrogen, Cat DAL1100) was added for 6 h, and the plates were read with a fluorescence microplate reader at 546/580 nm (excitation/emission). For PBMC proliferation, cells were plated and activated as above but incubated for only 16 h prior to addition of Alamar Blue. Plates were read after 6 h.
Compound,AC50,outcome
Cc1[nH]cnc1C[C@H]1CCc2c(C)c3ccccc3n2C1=O,29.6 µM (active),–
O=C(O)CC(O)C(=O)O (stereo not given),–,inactive
CCCCCCCCCCCCc1ccccc1,26.6 µM (active),–
Nc1nc2ncc(CNc3ccc(C(=O)N[C@@H](CCC(=O)O)C(=O)O)cc3)nc2c(=O)[nH]1,–,inactive
CNCc1ccc(NC(=O)c2c[nH]c3c2C(=O)CCC3)cc1,–,inactive
CCCC(=O)OCC,–,inactive
CCNc1ccccc1,–,inactive
O=C(O)CCN(C1(C(=O)NO)CCCC1)S(=O)(=O)c1ccc(Oc2ccc(F)cc2)cc1,–,inactive
CCCCC(CC)COC(=O)CCCCCCCCC(=O)OCC(CC)CCCC (stereo not given),–,inactive
NC(=O)NO,–,inactive
CCOCCO,–,inactive
COC(=O)c1c(Cl)c(Cl)c(C(=O)OC)c(Cl)c1Cl,–,inactive
COCCOCCOCCOC,–,inactive
CC/C(=C\C(=N/O)C(N)=O)C(C)[N+](=O)[O-] (stereo not given),–,inactive
Clc1nc(Cl)c(Cl)c(Cl)c1Cl,–,inactive
CC(C)(O)c1coc(S(=O)(=O)NC(=O)Nc2c3c(cc4c2CCC4)CCC3)c1,–,inactive
CCOC(=O)c1ccc(C2CCC(NC[C@H](O)COc3ccc(O)c(NS(C)(=O)=O)c3)CC2)cc1 (stereo not given in full),–,inactive
COc1ccc(/C=C/S(=O)(=O)NC(=O)c2ccc(C)cc2Cl)cc1,–,inactive
CCOc1cccc(-n2cc(C(=O)N3CCN(c4cc(C(=O)O)c5ccccc5c4)CC3)nc2-c2ccc(C)cc2)c1,33.1 µM (active),–
CC(C)=CCCC(C)=CC=O,–,inactive

Compound,AC50,outcome
CC(C)=CCC/C(C)=C/CO,–,inactive
CC(=O)c1ccc2c(c1)[C@H](NC(=O)c1ccc(F)cc1)[C@@H](O)C(C)(C)O2,–,inactive
O=C(OC[C@H]1O[C@@H](OC(=O)c2cc(O)c(O)c(OC(=O)c3cc(O)c(O)c(O)c3)c2)[C@H](OC(=O)c2cc(O)c(O)c(OC(=O)c3cc(O)c(O)c(O)c3)c2)[C@@H](OC(=O)c2cc(O)c(O)c(OC(=O)c3cc(O)c(O)c(O)c3)c2)[C@@H]1OC(=O)c1cc(O)c(O)c(OC(=O)c2cc(O)c(O)c(O)c2)c1)c1cc(O)c(O)c(OC(=O)c2cc(O)c(O)c(O)c2)c1,8.95 µM (active),–
CCCCCCCCO,–,inactive
CC(=O)OCCC(C)C,–,inactive
CCN(C(=O)c1cc(C)cc(OC[C@H](C)Nc2ccncc2)c1)C(C)C,–,inactive
O=C(O)c1cccc(N(Cc2cccnc2)c2ccc(OC(F)F)c(OC(F)F)c2)c1,12.9 µM (active),–
Cn1cnc([N+](=O)[O-])c1Sc1ncnc2nc[nH]c12,–,inactive
O=C(O)c1cccc(Oc2ccccc2)c1,–,inactive
CCCCC(CC)COC(=O)c1ccc(C(=O)OCC(CC)CCCC)cc1 (stereo not given),–,inactive
On1ccccc1=S,16.1 µM (active),–
CC(C)CCCCCCCOC(=O)CCCCC(=O)OCCCCCCCC(C)C,–,inactive
Cc1ccc(S(=O)(=O)O)cc1C,–,inactive
CC(C)CCCCCCOC(=O)c1ccc(C(=O)OCCCCCCC(C)C)c(C(=O)OCCCCCCC(C)C)c1,–,inactive
CC(C)CC(C)(O)C#CC(C)(O)CC(C)C (stereo not given),–,inactive
COC(=O)c1ccccc1O,–,inactive
Oc1ccc2c(c1)-c1ccccc1C2,23.3 µM (active),–
Nc1cccc(N)c1,–,inactive
O=C1OC(=O)C2C3C=CC(C3)C12 (stereo not given),–,inactive
O=P(OC(CCl)CCl)(OC(CCl)CCl)OC(CCl)CCl,–,inactive
